# Experimental data as given in article PMC7862700, “An all-to-all approach to the identification of sequence-specific readers for epigenetic DNA modifications on cytosine”.
# What was measured:
# Experiment in all cases: DAPPL (digital affinity profiling via proximity ligation, sequencing); 10 mM Tris-HCl pH 7.5, 50 mM NaCl, 1 mM DTT, 4% glycerol, room temperature, 30 min; GST-TFs on glutathione beads, 16-mer random dsDNA library, 0.1% formaldehyde crosslink after washing; high values mean tight binding
# [1] = target: T1, FEV (Homo sapiens, UniProt Q99581 1-238); settings: protein: recombinant; tags: N-terminal GST; dsDNA, one strand shown
# T1 sequence: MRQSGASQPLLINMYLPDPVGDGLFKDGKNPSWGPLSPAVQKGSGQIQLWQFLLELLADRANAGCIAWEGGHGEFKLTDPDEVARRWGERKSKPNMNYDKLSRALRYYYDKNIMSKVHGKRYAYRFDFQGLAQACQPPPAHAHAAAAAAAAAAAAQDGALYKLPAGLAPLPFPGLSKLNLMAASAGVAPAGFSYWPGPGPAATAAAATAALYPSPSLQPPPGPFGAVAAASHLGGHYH
# Outline: (§1)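 Binding signal is defined as a hexamer's read frequency for one factor over its frequency for the tag-only sample. To obtain reads, GST-fused human transcription factors were expressed in yeast, captured on glutathione beads, barcoded with DNA and pooled with that sample. Pools met 200 nmole of a 16-mer random double-stranded DNA library in Tris/NaCl/DTT/glycerol buffer for 30 min at room temperature before washing, 0.1% formaldehyde crosslinking, proximity ligation (BsaI/T4 ligase, 1 h, 37 °C), PCR and Illumina NextSeq500 sequencing.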
# [2] = target: ETV5 (Homo sapiens, UniProt P41161 1-510); settings: protein: recombinant; tags: N-terminal GST; dsDNA, one strand shown
# ETV5, sequence (P41161 whole entry): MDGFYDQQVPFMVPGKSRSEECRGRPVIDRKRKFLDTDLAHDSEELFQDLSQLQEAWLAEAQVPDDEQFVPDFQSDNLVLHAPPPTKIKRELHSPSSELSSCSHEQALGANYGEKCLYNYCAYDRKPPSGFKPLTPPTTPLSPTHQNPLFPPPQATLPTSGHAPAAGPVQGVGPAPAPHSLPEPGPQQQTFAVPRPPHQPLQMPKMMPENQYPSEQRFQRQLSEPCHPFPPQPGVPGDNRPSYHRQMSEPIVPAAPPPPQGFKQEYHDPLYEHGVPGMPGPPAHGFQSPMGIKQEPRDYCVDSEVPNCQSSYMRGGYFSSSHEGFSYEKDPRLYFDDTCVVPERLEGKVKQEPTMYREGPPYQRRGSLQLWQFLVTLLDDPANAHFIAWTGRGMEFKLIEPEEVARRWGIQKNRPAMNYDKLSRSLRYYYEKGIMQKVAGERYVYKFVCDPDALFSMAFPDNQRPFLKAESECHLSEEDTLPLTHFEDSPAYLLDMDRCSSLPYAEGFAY
# Outline: as §1
# [3] = target: HSF1 (Homo sapiens, UniProt Q00613 1-529); settings: protein: recombinant; tags: N-terminal GST; chain copies: 3; dsDNA, one strand shown
# HSF1, sequence (Q00613 whole entry): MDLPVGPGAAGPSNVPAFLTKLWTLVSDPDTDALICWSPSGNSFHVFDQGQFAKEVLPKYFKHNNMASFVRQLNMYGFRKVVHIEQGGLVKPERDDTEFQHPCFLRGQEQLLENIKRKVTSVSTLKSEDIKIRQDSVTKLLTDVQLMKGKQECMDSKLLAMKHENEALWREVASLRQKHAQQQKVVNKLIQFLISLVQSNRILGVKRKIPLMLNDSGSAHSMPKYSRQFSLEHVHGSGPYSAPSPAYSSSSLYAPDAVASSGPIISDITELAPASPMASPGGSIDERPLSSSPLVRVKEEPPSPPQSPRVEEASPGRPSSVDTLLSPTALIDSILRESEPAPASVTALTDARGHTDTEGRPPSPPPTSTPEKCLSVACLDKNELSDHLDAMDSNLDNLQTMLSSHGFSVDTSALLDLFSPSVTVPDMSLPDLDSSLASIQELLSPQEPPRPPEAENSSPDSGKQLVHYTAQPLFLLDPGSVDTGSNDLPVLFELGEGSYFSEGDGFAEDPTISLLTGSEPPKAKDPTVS
# Outline: as §1
# [4] = target: T2, SPIC (Homo sapiens, UniProt Q8N5J4 1-248); settings: protein: recombinant; tags: N-terminal GST; dsDNA, one strand shown
# T2 sequence: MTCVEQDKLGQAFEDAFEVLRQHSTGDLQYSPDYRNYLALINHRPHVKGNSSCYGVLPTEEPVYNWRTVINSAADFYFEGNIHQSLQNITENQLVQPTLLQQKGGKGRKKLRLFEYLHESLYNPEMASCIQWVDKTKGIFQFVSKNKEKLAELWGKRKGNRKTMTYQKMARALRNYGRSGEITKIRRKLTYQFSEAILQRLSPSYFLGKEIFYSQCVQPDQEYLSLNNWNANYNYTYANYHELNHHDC
# Outline: as §1
# [5] = target: ELF4 (Homo sapiens, UniProt Q99607 1-663); settings: protein: recombinant; tags: N-terminal GST; dsDNA, one strand shown
# ELF4, sequence (Q99607 whole entry): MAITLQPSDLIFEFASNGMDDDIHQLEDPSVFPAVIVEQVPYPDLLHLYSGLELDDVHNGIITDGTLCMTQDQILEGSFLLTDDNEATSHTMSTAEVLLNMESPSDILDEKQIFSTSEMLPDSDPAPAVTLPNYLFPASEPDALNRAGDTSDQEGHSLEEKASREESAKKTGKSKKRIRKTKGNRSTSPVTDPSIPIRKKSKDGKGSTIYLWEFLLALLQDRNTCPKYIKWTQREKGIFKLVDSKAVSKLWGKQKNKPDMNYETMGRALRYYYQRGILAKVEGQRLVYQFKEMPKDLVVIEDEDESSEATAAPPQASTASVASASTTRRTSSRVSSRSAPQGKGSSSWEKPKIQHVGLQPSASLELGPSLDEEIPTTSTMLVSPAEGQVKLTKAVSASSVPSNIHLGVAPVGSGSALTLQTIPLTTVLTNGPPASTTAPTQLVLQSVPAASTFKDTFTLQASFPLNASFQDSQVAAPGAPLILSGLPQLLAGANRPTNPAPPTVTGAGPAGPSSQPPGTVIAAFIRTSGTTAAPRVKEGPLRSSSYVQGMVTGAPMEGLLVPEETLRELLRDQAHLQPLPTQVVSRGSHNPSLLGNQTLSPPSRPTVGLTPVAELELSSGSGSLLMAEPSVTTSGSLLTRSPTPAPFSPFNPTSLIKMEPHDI
# Outline: as §1
# [6] = target: T3, ELK4 (Homo sapiens, UniProt P28324-2 1-405); settings: protein: recombinant; tags: N-terminal GST; dsDNA, one strand shown
# T3 sequence: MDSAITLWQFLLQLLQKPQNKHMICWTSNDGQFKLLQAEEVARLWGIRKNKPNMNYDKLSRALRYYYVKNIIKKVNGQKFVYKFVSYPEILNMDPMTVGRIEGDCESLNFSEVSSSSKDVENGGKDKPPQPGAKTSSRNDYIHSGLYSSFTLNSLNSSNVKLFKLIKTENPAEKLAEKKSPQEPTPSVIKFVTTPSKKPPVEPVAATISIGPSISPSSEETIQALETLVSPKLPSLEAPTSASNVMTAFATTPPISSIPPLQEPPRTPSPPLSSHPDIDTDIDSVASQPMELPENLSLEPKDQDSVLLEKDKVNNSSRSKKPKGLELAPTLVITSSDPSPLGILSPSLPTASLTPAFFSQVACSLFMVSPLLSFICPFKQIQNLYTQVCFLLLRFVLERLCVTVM
# Outline: as §1
# [7] = target: T4, ETV2 (Homo sapiens, UniProt O00321 1-342); settings: protein: recombinant; tags: N-terminal GST; dsDNA, one strand shown
# T4 sequence: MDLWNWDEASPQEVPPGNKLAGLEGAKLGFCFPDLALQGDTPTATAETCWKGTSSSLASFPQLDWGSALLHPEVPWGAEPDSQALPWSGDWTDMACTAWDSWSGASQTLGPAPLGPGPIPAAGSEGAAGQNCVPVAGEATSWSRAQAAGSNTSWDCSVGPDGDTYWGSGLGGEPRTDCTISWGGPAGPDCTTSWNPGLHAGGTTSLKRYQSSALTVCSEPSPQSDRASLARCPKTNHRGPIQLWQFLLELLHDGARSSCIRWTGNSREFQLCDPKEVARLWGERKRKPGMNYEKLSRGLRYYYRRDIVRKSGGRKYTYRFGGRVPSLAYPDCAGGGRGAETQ
# Outline: as §1
# [8] = target: T5, ELF3 (Homo sapiens, UniProt P78545 1-371); settings: protein: recombinant; tags: N-terminal GST; dsDNA, one strand shown
# T5 sequence: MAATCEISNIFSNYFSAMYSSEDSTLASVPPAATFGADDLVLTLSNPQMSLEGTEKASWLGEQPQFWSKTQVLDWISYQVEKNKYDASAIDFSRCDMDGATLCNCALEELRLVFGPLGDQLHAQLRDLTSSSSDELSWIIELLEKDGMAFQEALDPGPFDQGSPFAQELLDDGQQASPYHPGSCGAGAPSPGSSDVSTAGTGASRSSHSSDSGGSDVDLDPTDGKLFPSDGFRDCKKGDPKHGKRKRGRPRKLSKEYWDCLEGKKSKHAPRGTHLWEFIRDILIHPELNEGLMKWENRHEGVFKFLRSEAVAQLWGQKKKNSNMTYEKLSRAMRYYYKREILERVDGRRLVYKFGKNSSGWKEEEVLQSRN
# Outline: as §1
# [9] = target: CRX (Homo sapiens, UniProt O43186 1-299); settings: protein: recombinant; tags: N-terminal GST; dsDNA, one strand shown
# CRX, sequence (O43186 whole entry): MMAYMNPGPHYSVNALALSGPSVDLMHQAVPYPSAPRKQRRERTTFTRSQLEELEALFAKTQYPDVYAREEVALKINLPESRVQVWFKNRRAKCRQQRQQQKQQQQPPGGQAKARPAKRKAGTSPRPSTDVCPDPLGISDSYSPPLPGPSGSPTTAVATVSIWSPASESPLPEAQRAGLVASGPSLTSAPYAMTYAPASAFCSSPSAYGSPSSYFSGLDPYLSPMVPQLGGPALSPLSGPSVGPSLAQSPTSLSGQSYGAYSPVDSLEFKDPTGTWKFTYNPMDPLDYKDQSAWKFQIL
# Outline: as §1
# [10] = target: ETV1 (Homo sapiens, UniProt P50549 1-477); settings: protein: recombinant; tags: N-terminal GST; dsDNA, one strand shown
# ETV1, sequence (P50549 whole entry): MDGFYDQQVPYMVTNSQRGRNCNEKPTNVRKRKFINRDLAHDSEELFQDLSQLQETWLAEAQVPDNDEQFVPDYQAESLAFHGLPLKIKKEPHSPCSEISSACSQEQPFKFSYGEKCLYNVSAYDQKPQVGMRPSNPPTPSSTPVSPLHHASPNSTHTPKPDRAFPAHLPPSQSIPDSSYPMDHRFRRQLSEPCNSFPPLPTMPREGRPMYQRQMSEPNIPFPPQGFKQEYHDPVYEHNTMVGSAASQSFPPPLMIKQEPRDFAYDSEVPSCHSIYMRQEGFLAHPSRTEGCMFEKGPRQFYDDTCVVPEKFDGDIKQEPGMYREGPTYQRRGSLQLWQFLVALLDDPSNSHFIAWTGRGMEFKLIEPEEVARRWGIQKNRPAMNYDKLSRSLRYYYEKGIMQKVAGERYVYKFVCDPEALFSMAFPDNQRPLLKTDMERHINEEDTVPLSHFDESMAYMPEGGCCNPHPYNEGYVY
# Outline: as §1
# [11] = target: T6, ERF (Homo sapiens, UniProt P50548 1-548); settings: protein: recombinant; tags: N-terminal GST; dsDNA, one strand shown
# T6 sequence: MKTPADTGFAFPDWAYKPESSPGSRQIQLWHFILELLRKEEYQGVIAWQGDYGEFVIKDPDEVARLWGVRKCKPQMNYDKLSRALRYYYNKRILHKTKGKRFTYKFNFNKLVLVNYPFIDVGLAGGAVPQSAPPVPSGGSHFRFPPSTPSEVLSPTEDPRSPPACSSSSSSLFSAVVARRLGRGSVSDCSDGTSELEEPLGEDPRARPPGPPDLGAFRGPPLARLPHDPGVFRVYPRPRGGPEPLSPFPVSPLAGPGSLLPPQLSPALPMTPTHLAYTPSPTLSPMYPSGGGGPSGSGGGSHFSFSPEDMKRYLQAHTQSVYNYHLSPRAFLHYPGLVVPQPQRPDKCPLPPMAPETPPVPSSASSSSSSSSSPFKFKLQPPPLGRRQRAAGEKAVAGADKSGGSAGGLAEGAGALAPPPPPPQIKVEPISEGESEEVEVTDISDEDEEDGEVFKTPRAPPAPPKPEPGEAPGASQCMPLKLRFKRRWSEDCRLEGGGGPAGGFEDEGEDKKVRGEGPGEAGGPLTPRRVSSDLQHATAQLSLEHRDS
# Outline: as §1
# [12] = target: T7, ETV3L (Homo sapiens, UniProt Q6ZN32 1-361); settings: protein: recombinant; tags: N-terminal GST; dsDNA, one strand shown
# T7 sequence: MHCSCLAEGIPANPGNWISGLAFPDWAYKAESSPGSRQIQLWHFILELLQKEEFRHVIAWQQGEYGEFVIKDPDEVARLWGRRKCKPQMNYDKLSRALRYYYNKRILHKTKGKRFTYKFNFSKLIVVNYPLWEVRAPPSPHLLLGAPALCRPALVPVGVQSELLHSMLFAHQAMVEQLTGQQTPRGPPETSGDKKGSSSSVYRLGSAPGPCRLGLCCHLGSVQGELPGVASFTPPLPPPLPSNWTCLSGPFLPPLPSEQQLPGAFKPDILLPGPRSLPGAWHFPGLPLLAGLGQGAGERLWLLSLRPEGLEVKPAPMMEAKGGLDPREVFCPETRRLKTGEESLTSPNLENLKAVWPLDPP
# Outline: as §1
# [13] = target: T8, ETS2 (Homo sapiens, UniProt P15036 1-469); settings: protein: recombinant; tags: N-terminal GST; dsDNA, one strand shown
# T8 sequence: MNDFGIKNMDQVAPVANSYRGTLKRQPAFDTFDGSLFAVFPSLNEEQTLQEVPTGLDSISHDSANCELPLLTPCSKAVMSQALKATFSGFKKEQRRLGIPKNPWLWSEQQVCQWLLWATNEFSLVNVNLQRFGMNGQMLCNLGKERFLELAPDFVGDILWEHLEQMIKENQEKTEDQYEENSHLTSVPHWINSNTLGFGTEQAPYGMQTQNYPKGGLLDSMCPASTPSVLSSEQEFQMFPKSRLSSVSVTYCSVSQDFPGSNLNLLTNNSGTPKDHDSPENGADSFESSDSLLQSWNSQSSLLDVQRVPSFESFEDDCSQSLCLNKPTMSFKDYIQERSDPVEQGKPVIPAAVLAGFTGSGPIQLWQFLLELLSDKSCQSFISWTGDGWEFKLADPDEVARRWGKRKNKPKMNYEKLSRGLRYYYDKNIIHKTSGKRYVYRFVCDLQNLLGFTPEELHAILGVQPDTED
# Outline: as §1
# [14] = target: T9, SPDEF (Homo sapiens, UniProt O95238 1-335); settings: protein: recombinant; tags: N-terminal GST; dsDNA, one strand shown
# T9 sequence: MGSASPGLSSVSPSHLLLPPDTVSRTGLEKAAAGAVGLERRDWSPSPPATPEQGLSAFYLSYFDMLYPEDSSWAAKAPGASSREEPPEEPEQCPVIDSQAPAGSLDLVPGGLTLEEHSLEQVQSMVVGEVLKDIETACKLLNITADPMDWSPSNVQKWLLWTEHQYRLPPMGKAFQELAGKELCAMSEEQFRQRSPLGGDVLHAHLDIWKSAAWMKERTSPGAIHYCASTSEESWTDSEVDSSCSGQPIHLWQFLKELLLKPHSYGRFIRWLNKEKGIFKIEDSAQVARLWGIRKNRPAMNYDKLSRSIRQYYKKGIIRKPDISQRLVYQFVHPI
# Outline: as §1
# [15] = target: T10, ETV7 (Homo sapiens, UniProt Q9Y603 1-341); settings: protein: recombinant; tags: N-terminal GST; dsDNA, one strand shown
# T10 sequence: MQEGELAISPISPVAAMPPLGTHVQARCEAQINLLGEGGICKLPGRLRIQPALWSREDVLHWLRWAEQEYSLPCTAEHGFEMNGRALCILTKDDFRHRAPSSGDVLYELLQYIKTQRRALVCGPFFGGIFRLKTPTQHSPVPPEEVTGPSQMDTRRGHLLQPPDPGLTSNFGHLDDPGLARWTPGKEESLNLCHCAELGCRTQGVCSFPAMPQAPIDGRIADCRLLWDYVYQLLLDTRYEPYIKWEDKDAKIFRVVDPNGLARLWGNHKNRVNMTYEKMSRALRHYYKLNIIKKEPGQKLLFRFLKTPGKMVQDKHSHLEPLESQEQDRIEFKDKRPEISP
# Outline: as §1
# [16] = target: T11, ELF5 (Homo sapiens, UniProt Q9UKW6-2 1-255); settings: protein: recombinant; tags: N-terminal GST; dsDNA, one strand shown
# T11 sequence: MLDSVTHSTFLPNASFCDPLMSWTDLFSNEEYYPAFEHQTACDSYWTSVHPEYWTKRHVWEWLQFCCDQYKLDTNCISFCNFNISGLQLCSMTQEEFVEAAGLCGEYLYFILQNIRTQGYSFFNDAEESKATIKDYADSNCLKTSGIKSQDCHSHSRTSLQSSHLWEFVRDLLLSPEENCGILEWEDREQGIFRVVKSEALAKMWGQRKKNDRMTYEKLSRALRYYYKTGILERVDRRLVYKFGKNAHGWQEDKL
# Outline: as §1
# [17] = target: T12, ETV3 (Homo sapiens, UniProt P41162-2 1-143); settings: protein: recombinant; tags: N-terminal GST; dsDNA, one strand shown
# T12 sequence: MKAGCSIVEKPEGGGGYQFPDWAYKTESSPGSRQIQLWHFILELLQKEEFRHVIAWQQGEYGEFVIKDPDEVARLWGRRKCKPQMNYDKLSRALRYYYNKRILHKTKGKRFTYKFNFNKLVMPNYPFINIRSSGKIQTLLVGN
# Outline: as §1
# [18] = target: ETV6 (Homo sapiens, UniProt P41212 1-452); settings: protein: recombinant; tags: N-terminal GST; dsDNA, one strand shown
# ETV6, sequence (P41212 whole entry): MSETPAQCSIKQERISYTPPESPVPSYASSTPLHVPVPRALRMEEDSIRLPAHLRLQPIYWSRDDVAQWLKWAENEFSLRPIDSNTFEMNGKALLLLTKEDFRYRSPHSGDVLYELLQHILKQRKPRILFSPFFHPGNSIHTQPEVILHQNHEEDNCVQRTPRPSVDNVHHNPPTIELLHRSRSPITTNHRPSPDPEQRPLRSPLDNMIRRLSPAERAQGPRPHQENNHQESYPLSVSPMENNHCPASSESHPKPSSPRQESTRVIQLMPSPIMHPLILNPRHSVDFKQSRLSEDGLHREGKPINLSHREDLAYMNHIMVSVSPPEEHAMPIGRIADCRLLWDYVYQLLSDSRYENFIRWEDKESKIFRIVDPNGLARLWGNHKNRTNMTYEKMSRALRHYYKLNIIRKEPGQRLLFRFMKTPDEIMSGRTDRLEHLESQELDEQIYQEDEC
# Outline: as §1
sequence,measurement,setting,value
ACTTAA,binding signal,[1],"1.15 fold enrichment (6-mer frequency, TF over GST control)"
same,binding signal,[2],"1.2 fold enrichment (6-mer frequency, TF over GST control)"
same,binding signal,[3],"1.67 fold enrichment (6-mer frequency, TF over GST control)"
same,binding signal,[4],"1.25 fold enrichment (6-mer frequency, TF over GST control)"
same,binding signal,[5],"1.19 fold enrichment (6-mer frequency, TF over GST control)"
same,binding signal,[6],"1.14 fold enrichment (6-mer frequency, TF over GST control)"
same,binding signal,[7],"1.16 fold enrichment (6-mer frequency, TF over GST control)"
same,binding signal,[8],"1.15 fold enrichment (6-mer frequency, TF over GST control)"
same,binding signal,[9],"2.66 fold enrichment (6-mer frequency, TF over GST control)"
same,binding signal,[10],"1.25 fold enrichment (6-mer frequency, TF over GST control)"
same,binding signal,[11],"1.26 fold enrichment (6-mer frequency, TF over GST control)"
same,binding signal,[12],"1.16 fold enrichment (6-mer frequency, TF over GST control)"
same,binding signal,[13],"1.19 fold enrichment (6-mer frequency, TF over GST control)"
same,binding signal,[14],"1.17 fold enrichment (6-mer frequency, TF over GST control)"
same,binding signal,[15],"1.27 fold enrichment (6-mer frequency, TF over GST control)"
same,binding signal,[16],"1.16 fold enrichment (6-mer frequency, TF over GST control)"
same,binding signal,[17],"1.17 fold enrichment (6-mer frequency, TF over GST control)"
same,binding signal,[18],"1.21 fold enrichment (6-mer frequency, TF over GST control)"
